# Reference: PubChem BioAssay (NCATS)
# Where “and” joins values, the source holds several entries; their conditions need not be identical. Equal entries are not always repeated. Inconclusive results are not listed. A call without a number means that no potency is given here. A number with no mark means an inactive call. Calls of active or inactive are those of the source. Calls follow the shape of the dose curve; as a rule, active = well fitted curve in the direction sought with a large enough effect; inconclusive = small, poorly fitted or top-dose-only effect, or another doubt; inactive = no such curve, though single readings can be large; an effect the other way counts as inactive or inconclusive.
# How the values were obtained:
# [1] = Viability qHTS for spleen associated tyrosine kinase inhibitor (SYKi) naive MV4-11 cells (AID 1963823); settings: MV4-11 AML viability, CellTiter-Glo luminescence, 72 h; series mostly up to 45 µM; also: nearly all actives have a fitted effect of over 40% in size; also: potency is read from the fitted curve at half-maximal effect
# Procedure, shortened: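 Viability of MV4-11 AML cells lacking prior SYK inhibitor exposure is scored by CellTiter-Glo luminescence following 72 hr compound incubation at 37 C, 5% CO2, seeded at 500 cells per well.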
# [2] = Viability qHTS for spleen associated tyrosine kinase inhibitor (SYKi) drug resistant MV4-11 cells (AID 1963824); settings: SYKi-resistant MV4-11 viability, CellTiter-Glo, 72 h; series mostly up to 45 µM; also: nearly all actives have a fitted effect of over 35% in size; also: potency is read from the fitted curve at half-maximal effect
# Procedure, shortened: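 CellTiter-Glo luminescence, read 10 min after reagent addition, reports viability after a 72 hr compound exposure. Cells are an MV4-11 line made resistant to SYK inhibition, seeded at 500 per well onto compound-containing plates.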
# [3] = Quantitative highthroughput screen to assess conditional lethalithy of P12 Ichikawa cells grown in Human Plasma-Like Medium with dialyzed fetal bovine serum (HPLM+ds) (AID 1963879); settings: ATP luminescence, 48 h; Potency: viability; series mostly up to 45.8 µM; also: nearly all actives have a fitted effect of over 35% in size; also: potency is read from the fitted curve at half-maximal effect
# Procedure, shortened: (§1)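 Each medium arm—HPLM with 10% dialyzed FBS, or RPMI1640 with 5 mM glucose and 10% untreated or dialyzed FBS—was screened against an 11-point, 3-fold compound titration for 48 h at 37 °C, with CellTiter-Glo luminescence as endpoint.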
# [4] = Quantitative highthroughput screen to assess conditional lethalithy of SEM cells grown in Human Plasma-Like Medium with dialyzed fetal bovine serum (HPLM+ds) (AID 1963882); settings: SEM B-ALL cells in HPLM+ds, CellTiter-Glo viability, 48 h; series mostly up to 45.8 µM; also: nearly all actives have a fitted effect of over 35% in size
# Procedure, shortened: as §1
# [5] = Quantitative highthroughput screen to assess conditional lethalithy of SEM cells grown in RPMI1640 with unreated serum (RPMI+s) (AID 1963883); settings: SEM B-ALL cells, CellTiter-Glo viability, 48 h; series mostly up to 45.8 µM; also: nearly all actives have a fitted effect of over 35% in size
# Procedure, shortened: as §1
# [6] = Cellular viability qHTS for adrenocortical cancer (ACC) cell line SW-13 (AID 1963989); settings: SW-13 ACC cells viability, CellTiter-Glo, 48 h; activity (max response): active compounds read low; also: nearly all actives have a fitted effect of over 65% in size; also: potency is read from the fitted curve at half-maximal effect;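 as to activity (max response): cells grown in serum-free medium with ITS supplement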
# Procedure, shortened: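 Viability was read as CellTiter-Glo luminescence after 48 h compound treatment (up to 46 uM final) of SW-13 cells grown serum-free; titration curves were fit with a four-parameter logistic model to give IC50 and efficacy.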
# [7] = Cellular viability qHTS for adrenocortical cancer (ACC) cell line NCI-H295R (AID 1963990); settings: CellTiter-Glo ATP luminescence, 48 h; series mostly up to 46.1 µM; also: nearly all actives have a fitted effect of over 60% in size; also: potency is read from the fitted curve at half-maximal effect
# Procedure, shortened: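 CellTiter-Glo ATP luminescence, read 48 h after compound addition, measured viability of NCI-H295R adrenocortical cells grown serum-free with ITS. Final concentrations spanned up to 46 uM. Data normalized to DMSO and doxorubicin, fitted for IC50 and maximal response.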
# [8] = Quantitative highthroughput screen to assess conditional lethalithy of NOMO1 cells grown in RPMI1640 with dialyzed fetal bovine serum (RPMI+ds) (AID 1963877); settings: NOMO1 in RPMI+dialyzed FBS viability, ATP luminescence, 48 h; series mostly up to 45.8 µM; also: nearly all actives have a fitted effect of over 30% in size; also: potency is read from the fitted curve at half-maximal effect
# Procedure, shortened: as §1
# [9] = Quantitative highthroughput screen to assess conditional lethalithy of NOMO1 cells grown in Human Plasma-Like Medium with dialyzed fetal bovine serum (HPLM+ds) (AID 1963878); settings: NOMO1 AML cells in HPLM+ds, CellTiter-Glo viability, 48 h; series mostly up to 45.8 µM; also: nearly all actives have a fitted effect of over 35% in size
# Procedure, shortened: as §1
# [10] = Quantitative highthroughput screen to assess conditional lethalithy of P12 Ichikawa cells grown in RPMI1640 with untreated serum (RPMI+s) (AID 1963881); settings: ATP luminescence, 48 h; Potency: viability; series mostly up to 45.8 µM; also: nearly all actives have a fitted effect of over 35% in size; also: potency is read from the fitted curve at half-maximal effect
# Procedure, shortened: as §1
# [11] = Quantitative highthroughput screen to assess conditional lethalithy of P12 Ichikawa cells grown in RPMI1640 with dialyzed fetal bovine serum (RPMI+ds) (AID 1963880); settings: ATP luminescence, 48 h; Potency: P12-Ichikawa viability; series mostly up to 45.8 µM; also: nearly all actives have a fitted effect of over 35% in size; also: potency is read from the fitted curve at half-maximal effect
# Procedure, shortened: as §1
# [12] = Quantitative highthroughput screen to assess conditional lethalithy of SEM cells grown in RPMI1640 with dialyzed fetal bovine serum (RPMI+ds) (AID 1963884); settings: SEM B-ALL cells, RPMI+dialyzed FBS, CellTiter-Glo viability, 48 h; series mostly up to 45.8 µM; also: nearly all actives have a fitted effect of over 35% in size; also: potency is read from the fitted curve at half-maximal effect
# Procedure, shortened: as §1
# [13] = Quantitative highthroughput screen to assess conditional lethalithy of NOMO1 cells grown in RPMI1640 with untreated serum (RPMI+s) (AID 1963876); settings: NOMO1 AML cells in RPMI+serum, CellTiter-Glo viability, 48 h; series mostly up to 45.8 µM; also: nearly all actives have a fitted effect of over 35% in size
# Procedure, shortened: as §1
smiles,measurement,setting,value
COC1C(O)C(OC2CCC3(C=O)C(CCC4C3CCC3(C)C(C5=CC(=O)OC5)CCC43O)C2)OC(C)C1OC1OC(CO)C(O)C(O)C1O (stereo not drawn),Potency,[1],153 nM (active)
same,Potency,[2],172 nM (active)
COC[C@]12CN(C)C3C4[C@H](OC)[C@H]1C3(C(OC)C[C@H]2O)[C@H]1C[C@@]2(O)[C@H](OC(=O)c3ccccc3)[C@@H]1[C@]4(O)[C@@H](O)[C@@H]2OC (stereo partly drawn),Potency,[1],inactive
same,Potency,[2],inactive
COC1CC(O[C@H]2CC[C@]3(C=O)C4CC[C@]5(C)[C@@H](C6=CC(=O)OC6)CC[C@]5(O)[C@@H]4CC[C@@H]3C2)OC(C)C1O[C@@H]1O[C@H](CO)[C@@H](O[C@@H]2O[C@H](CO)[C@@H](O)[C@H](O)[C@H]2O)[C@H](O)[C@H]1O (stereo partly drawn),Potency,[1],174 nM (active)
same,Potency,[2],123 nM (active)
C=C1[C@@]23C(=O)O[C@H](C)[C@]24O[C@@]2(C(=C)[C@]5(C=CC(=O)OC5(C)C)CC[C@]32C)[C@H](O)[C@@]1(C)OC4=O,Potency,[1],inactive
same,Potency,[2],inactive
C=CCC1=C(C)C(OC(=O)C2C(C=C(C)C)C2(C)C)CC1=O (stereo not drawn),Potency,[1],5450 nM (active)
same,Potency,[2],9690 nM (active)
Fc1cc(F)c2c(c1)C1C=CCC1C(c1cccnc1)N2 (stereo not drawn),Potency,[1],3660 nM (active)
same,Potency,[2],2910 nM (active)
COC1CC(OC2CCC3(C=O)C(CCC4C3CCC3(C)C(C5=CC(=O)OC5)CCC43O)C2)OC(C)C1O (stereo not drawn),Potency,[1],89.3 nM (active)
same,Potency,[2],70.9 nM (active)
CC[C@H](C)[C@H](NC(=O)[C@H]1CCCCN1C)C(=O)N(COC(=O)CC(C)C)[C@H](C[C@@H](OC(C)=O)c1nc(C(=O)N[C@@H](Cc2ccc(O)cc2)C[C@H](C)C(=O)O)cs1)C(C)C,Potency,[1],0.4 nM (active)
same,Potency,[2],0.4 nM (active)
CCC(C)(C#N)O[C@@H]1O[C@H](CO)[C@@H](O)[C@H](O)[C@H]1O (stereo partly drawn),Potency,[1],inactive
same,Potency,[2],inactive
N#CC(O[C@@H]1O[C@H](CO)[C@@H](O)[C@H](O)[C@H]1O)c1ccccc1 (stereo partly drawn),Potency,[1],inactive
same,Potency,[2],inactive
CN1C[C@@H]2CN(c3ccc(-c4ccccc4)nn3)C[C@@H]2C1,Potency,[1],inactive
same,Potency,[2],580 nM (active)
CC(C)(C)c1cc(C=C(C#N)C#N)cc(Br)c1O,Potency,[1],16600 nM (active)
same,Potency,[2],16600 nM (active)
same,Potency,[3],inactive
same,Potency,[4],inactive
same,Potency,[5],inactive
same,activity (max response),[6],9.19%
same,Potency,[7],inactive
O=c1[nH]c2ccccc2n1C1CCN(Cc2ccc(-c3[nH]c4cc5ncnc5cc4nc3-c3ccccc3)cc2)CC1,Potency,[1],14800 nM (active)
same,Potency,[2],1840 nM (active)
same,Potency,[8],inactive
same,Potency,[9],inactive
same,Potency,[3],inactive
same,Potency,[10],inactive
same,Potency,[4],inactive
same,Potency,[7],22400 nM (active)
N=c1c2c(-c3ccccc3)c(-c3ccccc3)n(Cc3ccccc3)c2ncn1C1CCC(O)CC1 (stereo not drawn),Potency,[1],525 nM (active)
same,Potency,[2],372 nM (active)
same,Potency,[11],16600 nM (active)
same,Potency,[6],17800 nM (active)
same,Potency,[7],8910 nM (active)
O=c1cccc2n1CC1CNC[C@H]2C1,Potency,[1],inactive
same,Potency,[2],inactive
same,Potency,[4],inactive
same,Potency,[12],inactive
same,activity (max response),[6],-2.44%
same,Potency,[7],inactive
CCc1c(C(=O)C(N)=O)c2c(OCC(=O)O)cccc2n1Cc1ccccc1,Potency,[1],inactive
same,Potency,[2],inactive
same,Potency,[13],inactive
same,Potency,[3],inactive
same,Potency,[11],inactive
same,Potency,[4],inactive
same,Potency,[5],inactive
same,activity (max response),[6],-1.25%
same,Potency,[7],inactive
COC[C@@H](NC(C)=O)C(=O)NCc1ccccc1,Potency,[1],inactive
same,Potency,[2],inactive
same,Potency,[4],inactive
same,Potency,[12],inactive
same,Potency,[7],inactive
Cc1sc2c(c1C)C(c1ccc(Cl)cc1)=N[C@@H](CC(=O)OC(C)(C)C)c1nnc(C)n1-2,Potency,[1],105 nM (active)
same,Potency,[2],118 nM (active)
same,Potency,[8],372 nM (active)
same,Potency,[3],1660 nM (active)
same,Potency,[11],2640 nM (active)
same,Potency,[10],1870 nM (active)
same,Potency,[12],209 nM (active)
same,Potency,[7],3980 nM (active)
CC1(N2CCC(n3c([C@@H]4CCCNC4)nc4ccccc43)CC2)CCCCCCC1,Potency,[1],6510 nM (active)
same,Potency,[2],9.2 µM (active) and 7.42 µM (active)
same,Potency,[8],16600 nM (active)
same,Potency,[5],inactive
same,Potency,[12],inactive
same,Potency,[6],28200 nM (active)
same,Potency,[7],17800 nM (active)
CCC1(c2ccc(N)cc2)CCC(=O)NC1=O (stereo not drawn),Potency,[1],inactive
same,Potency,[2],inactive
same,Potency,[11],inactive
same,Potency,[10],inactive
same,Potency,[4],inactive
same,Potency,[12],inactive
same,activity (max response),[6],-1.13% and 5.11%
same,Potency,[7],inactive
CCCC[N+]1(C)[C@H]2CC(OC(=O)[C@H](CO)c3ccccc3)C[C@H]1[C@H]1O[C@H]12 (stereo partly drawn),Potency,[1],inactive
same,Potency,[2],inactive
same,Potency,[3],inactive
same,Potency,[11],inactive
same,Potency,[10],inactive
same,Potency,[4],inactive
same,activity (max response),[6],-1.99%
same,Potency,[7],inactive
